According to PubChem BioAssay AID1159580 (chemical genetic matrix, 2015):
“And” between values parts separate entries of the source, which are not always exact repeats. Equal values may be shown once. Among all 5,500 compounds or so, about 2,000 (36%) were called active. Inconclusive results (about 18%) are left out. Rule as the data show it: active = normalized growth mostly below about 0.91 (no sharp cut-off); inconclusive = no clear call, values can overlap the other calls; inactive = mostly above about 0.92. The list shows a part of the results.

Test: chemical genetic growth profiling, strain panel (AID 1159580);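 also: tested at 20 µM; growth read once vehicle control cultures reached saturation at 30 °C; 1 = growth at the plate median or of vehicle wells; lower values mean less growth of the strain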
Conditions: growth OD

Measured: normalized growth

Cc1cccc(C)c1OCC(C)N (stereo not drawn)
inactive: S. cerevisiae deletion strains, locus YKL009W, strain mrt4, active compounds read low 0.972 | S. cerevisiae deletion strains, locus YKL068W, active compounds read low 0.982 | S. cerevisiae deletion strains, locus YKL085W, strain MDH1 (second series), active compounds read low 1.04 | S. cerevisiae deletion strains, locus YKL085W, strain MDH1, active compounds read low 1.04 | S. cerevisiae deletion strains, locus YKL160W, strain elf1, active compounds read low 1 | S. cerevisiae deletion strains, locus YKL190W, strain CNB1, active compounds read low 0.996 | S. cerevisiae deletion strains, locus YKR001C, strain vps1, active compounds read low 0.99 | S. cerevisiae deletion strains, locus YKR026C, strain gcn3, active compounds read low 0.999 | S. cerevisiae deletion strains, locus YKR091W, strain srl3, active compounds read low 1.01 | S. cerevisiae deletion strains, locus YLL001W, strain dnm1, active compounds read low 1.02 | S. cerevisiae deletion strains, locus YLL026W, active compounds read low 1.02 | S. cerevisiae deletion strains, locus YLL041C, strain sdh2, active compounds read low 1.01 | S. cerevisiae deletion strains, locus YLR027C, strain aat2, active compounds read low 1.01 | S. cerevisiae deletion strains, locus YLR039C, strain RIC1, active compounds read low 1.02 | S. cerevisiae deletion strains, locus YLR058C, strain SHM2, active compounds read low 0.998 | S. cerevisiae deletion strains, locus YLR102C, strain apc9, active compounds read low 0.989 | S. cerevisiae deletion strains, locus YLR113W, strain HOG1, active compounds read low 0.987 | S. cerevisiae deletion strains, locus YLR221C, strain rsa3, active compounds read low 1 | S. cerevisiae deletion strains, locus YLR258W, strain gsy2, active compounds read low 1.01 | S. cerevisiae deletion strains, locus YLR262C, strain YPT6 (second series), active compounds read low 1.01 | S. cerevisiae deletion strains, locus YLR262C, strain YPT6, active compounds read low 0.993 | S. cerevisiae deletion strains, locus YLR268W, strain sec22, active compounds read low 0.993 | S. cerevisiae deletion strains, locus YLR320W, strain mms22, active compounds read low 1.03 | S. cerevisiae deletion strains, locus YLR330W, strain CHS5, active compounds read low 0.992 | S. cerevisiae deletion strains, locus YLR342W, strain FKS1 (second series), active compounds read low 1.01 | S. cerevisiae deletion strains, locus YLR342W, strain FKS1, active compounds read low 1.01 | S. cerevisiae deletion strains, locus YLR357W, strain rsc2, active compounds read low 1.02 | S. cerevisiae deletion strains, locus YLR370C, strain arc18, active compounds read low 1.01 | S. cerevisiae deletion strains, locus YLR371W, strain rom2, active compounds read low 0.988 | S. cerevisiae deletion strains, locus YLR384C, strain iki3, active compounds read low 1.01 | S. cerevisiae deletion strains, locus YLR418C, strain cdc73, active compounds read low 1.03 | S. cerevisiae deletion strains, locus YML016C, strain PPZ1, active compounds read low 0.995 | S. cerevisiae deletion strains, locus YML032C, strain rad52, active compounds read low 1 | S. cerevisiae deletion strains, locus YML120C, strain ndi1, active compounds read low 1 | S. cerevisiae deletion strains, locus YML124C, strain tub3, active compounds read low 0.991 | S. cerevisiae deletion strains, locus YMR058W, strain fet3, active compounds read low 1.02 | S. cerevisiae deletion strains, locus YMR078C, strain ctf18, active compounds read low 0.986 | S. cerevisiae deletion strains, locus YMR125W, strain sto1, active compounds read low 1.01 | S. cerevisiae deletion strains, locus YMR129W, active compounds read low 0.994 | S. cerevisiae deletion strains, locus YMR205C, strain PFK2, active compounds read low 1.03 | S. cerevisiae deletion strains, locus YMR223W, strain ubp8, active compounds read low 1.01 | S. cerevisiae deletion strains, locus YMR231W, strain pep5, active compounds read low 1.01 | S. cerevisiae deletion strains, locus YMR263W, strain SAP30, active compounds read low 0.993 | S. cerevisiae deletion strains, locus YMR307W, strain GAS1, active compounds read low 0.969 | S. cerevisiae deletion strains, locus YNL067W, strain RPL9B, active compounds read low 1.01 | S. cerevisiae deletion strains, locus YNL071W, strain lat1, active compounds read low 1.01 | S. cerevisiae deletion strains, locus YNL153C, strain GIM3, active compounds read low 1.03 and 1 | S. cerevisiae deletion strains, locus YNL175C, strain NOP13, active compounds read low 1 | S. cerevisiae deletion strains, locus YNL183C, strain NPR1, active compounds read low 0.956 | S. cerevisiae deletion strains, locus YNL197C, strain WHI3, active compounds read low 0.992 | S. cerevisiae deletion strains, locus YNL209W, strain ssb2, active compounds read low 1.01 | S. cerevisiae deletion strains, locus YNL224C, strain SQS1, active compounds read low 1 | S. cerevisiae deletion strains, locus YNL233W, strain BNI4, active compounds read low 1.03 | S. cerevisiae deletion strains, locus YNL248C, strain rpa49, active compounds read low 0.991 | S. cerevisiae deletion strains, locus YNL250W, strain rad50, active compounds read low 0.987 | S. cerevisiae deletion strains, locus YNL271C, strain bni1, active compounds read low 0.985 | S. cerevisiae deletion strains, locus YNL298W, strain CLA4, active compounds read low 0.986 | S. cerevisiae deletion strains, locus YNL307C, strain MCK1, active compounds read low 1.02 | S. cerevisiae deletion strains, locus YNL322C, strain KRE1 (second series), active compounds read low 1 | S. cerevisiae deletion strains, locus YNL322C, strain KRE1, active compounds read low 0.991 | S. cerevisiae deletion strains, locus YNR049C, strain mso1, active compounds read low 1 | S. cerevisiae deletion strains, locus YNR052C, strain pop2, active compounds read low 0.977 | S. cerevisiae deletion strains, locus YOL006C, strain TOP1, active compounds read low 1.11 | S. cerevisiae deletion strains, locus YOL012C, strain htz1 1.19 | S. cerevisiae deletion strains, locus YOL147C, strain pex11, active compounds read low 0.99 | S. cerevisiae deletion strains, locus YOR001W, strain rrp6, active compounds read low 0.994 | S. cerevisiae deletion strains, locus YOR061W, strain CKA2, active compounds read low 0.998 | S. cerevisiae deletion strains, locus YOR069W, strain VPS5, active compounds read low 0.988 | S. cerevisiae deletion strains, locus YOR070C, strain gyp1, active compounds read low 0.997 | S. cerevisiae deletion strains, locus YOR080W, strain dia2, active compounds read low 1.01 | S. cerevisiae deletion strains, locus YOR083W, strain WHI5 (second series), active compounds read low 1 | S. cerevisiae deletion strains, locus YOR083W, strain WHI5, active compounds read low 0.993 | S. cerevisiae deletion strains, locus YOR106W, strain vam3, active compounds read low 1.01 | S. cerevisiae deletion strains, locus YOR136W, strain idh2, active compounds read low 0.987 | S. cerevisiae deletion strains, locus YOR144C, strain elg1, active compounds read low 0.991 | S. cerevisiae deletion strains, locus YOR184W, strain ser1, active compounds read low 1.03 | S. cerevisiae deletion strains, locus YOR231W, strain MKK1, active compounds read low 0.999 | S. cerevisiae deletion strains, locus YOR265W, strain rbl2, active compounds read low 1.01 | S. cerevisiae deletion strains, locus YOR270C, strain vph1, active compounds read low 1.05 | S. cerevisiae deletion strains, locus YOR290C, strain snf2, active compounds read low 1 | S. cerevisiae deletion strains, locus YOR316C, strain cot1, active compounds read low 0.977 | S. cerevisiae deletion strains, locus YPL051W, strain arl3, active compounds read low 1 | S. cerevisiae deletion strains, locus YPL078C, strain atp4, active compounds read low 1 | S. cerevisiae deletion strains, locus YPL106C, strain sse1, active compounds read low 1.02 | S. cerevisiae deletion strains, locus YPL240C, strain hsp82, active compounds read low 1.01 | S. cerevisiae deletion strains, locus YPL241C, strain CIN2, active compounds read low 0.995 | S. cerevisiae deletion strains, locus YPL256C, strain CLN2, active compounds read low 0.998 | S. cerevisiae deletion strains, locus YPR119W, strain clb2, active compounds read low 0.993 | S. cerevisiae deletion strains, locus YPR141C, strain kar3, active compounds read low 0.983 | S. cerevisiae deletion strains, locus YPR163C, strain tif3, active compounds read low 0.981 | S. cerevisiae deletion strains, locus YPR167C, strain met16, active compounds read low 0.978 | S. cerevisiae deletion strains, strain wtn01, active compounds read low 0.983 | S. cerevisiae strains, strain wild type, active compounds read low 0.997
